FBW7 act: FBW7 E3 ligase activators, primary screen, biochemical, AlphaScreen, human; AlphaScreen FBW7–phospho-cyclin E peptide binding, activator screen; actives 0.13% (n = 650,000); AID 1259310, 2017; F-box/WD repeat-containing protein 7 (Homo sapiens), Q969H0; normalized activity (activation), % at 26.1 µM; in the data active means normalized activity above about 1.9%;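 further: purified mutant Fbw7 with reduced substrate affinity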
GPR151 activ: activators of human GPR151, primary screen, cell-based, PathHunter beta-arrestin, luminescence | G-protein coupled receptor 151 (Homo sapiens), Q8TDV0 | PathHunter beta-arrestin GPR151 cells | activation, % at 11.2 µM | actives 1% (n = 650,000) | AID 1508602, 2020; in the data active means activation above about 4.9%
MITF primary: MITF inhibitors, primary screen, biochemical, AlphaScreen, human. actives 0.91% (n = 650,000). inhibition, % at 2.6 µM. AlphaScreen MITF homodimerization, bead proximity signal. Microphthalmia-associated transcription factor (Homo sapiens), O75030; in the data active means inhibition above about 50%
Target sequence (O75030 whole entry, looked up): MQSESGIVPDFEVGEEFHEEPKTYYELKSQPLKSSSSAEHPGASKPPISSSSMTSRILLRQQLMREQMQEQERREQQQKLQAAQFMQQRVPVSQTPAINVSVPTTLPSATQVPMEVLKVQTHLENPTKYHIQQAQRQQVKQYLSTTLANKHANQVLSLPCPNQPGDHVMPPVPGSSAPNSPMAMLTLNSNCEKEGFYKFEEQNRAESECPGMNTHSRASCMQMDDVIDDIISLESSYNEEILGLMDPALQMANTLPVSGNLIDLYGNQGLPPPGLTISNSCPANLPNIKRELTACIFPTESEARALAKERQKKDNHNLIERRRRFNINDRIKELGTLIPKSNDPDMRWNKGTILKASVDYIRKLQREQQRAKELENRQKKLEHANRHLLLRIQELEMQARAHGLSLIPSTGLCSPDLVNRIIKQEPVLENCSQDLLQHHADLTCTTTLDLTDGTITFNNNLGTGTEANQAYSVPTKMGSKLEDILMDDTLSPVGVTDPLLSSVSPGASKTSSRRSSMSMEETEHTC
TEAD-YAP inh: TEAD-YAP interaction inhibition, primary screen, TEAD-YAP interaction inhibitor project, luminescence, HEK-TIYL cells | TEAD-Gal4/YAP UAS-luciferase luminescence | inhibition, % at 9.12 µM | actives 1.4% (n = 640,000) | AID 1259422, 2018; in the data active means inhibition above about 32%
GPR151 conf act: GPR151 activators, triplicate retest, confirmation, cell-based, PathHunter beta-arrestin, luminescence | shares compounds with GPR151 activ | GPR151 PathHunter beta-arrestin cells, 90 min; % of EA-reagent control over plate median | activation, % at 11.2 µM | 6,700 tested, under 10 active | AID 1508609, 2020;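 active means mean percent activation across replicates above the confirmation screen cutoff of 4.91%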
GPR119 ag: GPR119 activators in beta-arrestin cells, counter-screen for GPR151 activator project, cell-based, PathHunter beta-arrestin, luminescence, triplicate; actives 0.3% (n = 6,700); 90 min; 0 = compound-well median, 100 = enzyme-acceptor control; activation, % at 11.2 µM; shares compounds with GPR151 activ;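 active means mean percent activation in the counterscreen above 29.09%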;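 further: counterscreen on off-target GPR119 to flag nonselective hits from the GPR151 activator screen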
Numbers stand for hits; i = inactive; nt = not tested or not shown; ! = a repeat was not active. This is a sample that favours compounds with a hit; in the whole collection about 3.4% have one here.

SMILES	FBW7 act	GPR151 activ	MITF primary	TEAD-YAP inh	GPR151 conf act	GPR119 ag
CC(=O)Nc1ccc(NC(=O)c2nn(C)cc2Br)cc1	i	i	i	i	nt	nt
Nc1nc(-c2cccnc2)nn1C(=O)c1ccc(Cl)cc1	i	i	i	i	nt	nt
O=S(=O)(Nc1ccccc1O)c1ccc2ccccc2c1	i	i	i	i	nt	nt
COc1ccc(C)cc1NC(=O)NCc1ccco1	i	i	i	i	nt	nt
CC1=Nc2cc(C(=O)NCCN3CCOCC3)ccc2Sc2ccc(Cl)cc21	i	i	i	i	nt	nt
N#Cc1ccccc1C(Br)C(Br)C(=O)O (stereo unspecified)	i	6.0	i	i	i	i
Cc1c(N=Cc2cc3c(cc2[N+](=O)[O-])OCO3)c(=O)n(-c2ccccc2)n1C	i	i	i	i	nt	nt
Cc1cc2nc(-c3ccc(=O)[nH]c3)n(C)c2cc1C	i	i	i	i	nt	nt
O=C1CC(c2ccc3c(c2)OCCO3)Oc2ccccc21 (stereo unspecified)	i	i	i	i	nt	nt
CCc1nc2ccccc2c(NC(=O)CN2CCC(C)CC2)c1C	i	5.3	i	i	i	i
c1ccc(-c2cc(N3CCCCC3)nc(-c3ccncc3)n2)nc1	i	9.4	i	i	i	i
CC(C)C1N=C2c3ccccc3N=C(SCC(=O)NCCc3ccccc3)N2C1=O (stereo unspecified)	i	5.8	i	i	i	i
CCOC(=O)Nc1sc(C(=O)N(CC)CC)c(C)c1C(=O)OCC	i	i	i	i	nt	nt
CC1CCN(C(=O)N2c3ccccc3Sc3ccccc32)CC1	i	i	i	i	nt	nt
NS(=O)(=O)c1ccc(NC(=O)CSc2nc3cc(Cl)ccc3s2)cc1	i	6.1	i	i	i	i
COc1ccc(-c2nc(NCCOc3ccccc3)c3ncn(Cc4ccc(C(F)(F)F)cc4)c3n2)cc1	i	4.9	i	i	i	i
CC1(C)CC(=O)C2=C(C1)OC(N)=C(C#N)C2(C)C	i	i	i	i	nt	nt
CCOc1ccc(S(=O)(=O)Nc2ccc3oc(C)c(C(=O)OC)c3c2)cc1	i	8.9	i	62.7	i	i
O=C(Nc1ccc([N+](=O)[O-])cc1[N+](=O)[O-])c1ccccc1	i	i	i	i	nt	nt
CCn1c(SCC(=O)Nc2ccc(C(N)=O)cc2)nnc1-c1ccco1	i	6.8	i	i	i	i
O=C(NCCCC1CCCC1)c1cc(COc2cccc3cnccc23)on1	i	5.2	i	i	i	i
Cc1ccccc1-c1cnnc(NCC2COCCO2)n1 (stereo unspecified)	i	7.4	i	i	i	i
CC(C)(C)n1nnnc1C(c1ccccc1)N1CCc2ccccc2C1 (stereo unspecified)	i	i	i	i	nt	nt
COc1cc(/C=C/c2ccc(O)c(OC)c2)ccc1O	i	i	i	i	nt	nt
CCOc1ccc2nc(SCC(=O)Nc3ccccc3C(=O)O)sc2c1	i	i	i	i	nt	nt
SMILES	FBW7 act	GPR151 activ	MITF primary	TEAD-YAP inh	GPR151 conf act	GPR119 ag
Cc1ccc2c(c1)-c1c(cnn1CC(=O)N(C)c1ccccc1C)CO2	i	7.1	i	i	i	i
COc1ccc([N+](=O)[O-])cc1NC(=O)C1CCCNC1=O (stereo unspecified)	i	i	i	i	nt	nt
Cc1ccc(S(=O)(=O)N2Cc3ccccc3CC2C(=O)Nc2ccc(C)cc2C)cc1 (stereo unspecified)	i	i	i	i	nt	nt
O=c1cc2oc3cc(O)c(O)cc3c(-c3ccccc3)c-2cc1O	i	6.2	104.4	i	i	i
Cc1ccc(N=NNc2cccc([N+](=O)[O-])c2)cc1	i	5.9	i	i	i	i
CCCSC1=C(C#N)C(c2ccc3c(c2)OCO3)CC(=O)N1 (stereo unspecified)	i	i	i	i	nt	nt
O=c1c(S(=O)(=O)c2ccccc2)c[nH]c2ccc(Cl)cc12	i	i	i	i	nt	nt
Cn1cnnc1SCCNC(=O)c1ccc(OCC(=O)C2CC2)cc1	i	6.9	i	i	i	i
COc1ccccc1/C=N/NC(=O)c1cc(-c2ccc(C)cc2)n[nH]1	i	i	i	i	nt	nt
COc1cccc(/C=C2\SC(=Nc3ccccc3F)NC2=O)c1OC	i	i	i	i	nt	nt
CC(=O)Nc1cnn(-c2ccc(C(=O)NC(c3ccncc3)c3ccccc3C)cc2)c1 (stereo unspecified)	i	5.4	i	i	i	i
O=[N+]([O-])c1cccc(S(=O)(=O)NC23CC4CC(CC(C4)C2)C3)c1	i	5.3	i	i	i	i
Cc1ccc(N2C(=O)C(=O)/C(=C(/O)c3ccccc3)C2c2ccccc2)cc1 (stereo unspecified)	i	i	i	i	nt	nt
CC(=O)Nc1ccc(Nc2nc(N3CCN(c4ccccn4)CC3)nc3c2ncn3-c2ccccc2)cc1	i	i	i	i	nt	nt
O=C1CSC(c2cccc([N+](=O)[O-])c2)N1Cc1ccccc1 (stereo unspecified)	i	10	i	i	i	i
CC(C)c1nc(SCC(=O)Nc2ccc(S(=O)(=O)N(C)C)cc2)c2ccccc2n1	i	i	i	i	nt	nt
CO[C@H]1C[C@H](O[C@H]2[C@H](C)[C@@H](OC3O[C@H](C)C[C@H](N(C)C)[C@H]3OC(C)=O)[C@@H](C)C[C@]3(CO3)C(=O)[C@H](C)[C@@H](OC(C)=O)[C@@H](C)[C@@H](C)OC(=O)[C@@H]2C)O[C@@H](C)[C@@H]1OC(C)=O (stereo partly specified)	i	6.3!	i	i	i	i
CN(C)c1ccc(C(=S)N2CCOCC2)cc1	i	9.7	i	i	i	i
CCCCCSc1nc2sc3c(c2c(=O)n1-c1ccccc1)CCCCC3	i	i	i	i	nt	nt
CCc1ccc2c(c1)/C(=C/C(=O)c1cccs1)C(=O)N2	i	17	i	i	i	i
CC(=O)N1CC(C)Sc2cc(S(=O)(=O)NCc3ccc4c(c3)OCO4)ccc21 (stereo unspecified)	i	5.1	i	i	i	i
COc1ccc(OCC(=O)Nc2ccccc2NC(=O)COc2ccc(OC)cc2)cc1	i	i	i	i	nt	nt
CCCCCCCCNC(=O)Cc1c(C)n(C(=O)c2ccc(Cl)cc2)c2ccc(OC)cc12	nt	i	i	nt	nt	nt
COc1ccc(C2C3=C(Nc4ncnn42)c2ccccc2OC3c2cccs2)cc1 (stereo unspecified)	i	i	i	i	nt	nt
O=C(CN1CCN(c2ccccc2)CC1)Nc1c2c(nc3c1CCC3)CCCC2	i	i	i	i	nt	nt
Cc1nn(C)c(C)c1-c1ncc(C(=O)Nc2ccccc2)s1	i	5.7	i	i	i	i
Oc1ccccc1-c1nc2c3c4c(sc3ncn2n1)CCCC4	i	i	i	i	nt	nt
CC(C(=O)O)N1C(=O)/C(=C/C=C/c2ccccc2)SC1=S (stereo unspecified)	i	7.4	i	i	i	i
CCOC(=O)c1c(NC(=O)CSc2nnc(CNC(=O)c3cc(OC)cc(OC)c3)n2Cc2ccccc2)sc2c1CCCC2	i	5.0	i	i	i	i
COc1cc(/C=C2\N=C(c3cc([N+](=O)[O-])ccc3Cl)OC2=O)ccc1OC(C)=O	i	i	i	i	nt	nt

Compound activity (PubChem)
